Results on 39 compounds are retold here after PubChem BioAssay (NCI).

This is part of a sample that, as a whole, favours compounds with a hit. Of some 79,000 tested, about 15% had one in any assay. A number with no mark means an inactive call. Calls of active or inactive are those of the source. Rule as the data show it: active = growth inhibition above about 70%; inactive = the rest.

The nature of this assay: NCI Yeast Anticancer Drug Screen. Data for the mec2-1 strain (AID 157). The conditions noted are these: S. cerevisiae mec2-1 strain, at 5.0 µM (retest, dose inferred, filed as 0.5), stronger effect = higher value. Summed up: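 Compounds were applied to mec2-1 yeast cells. Their growth was then compared with that of vehicle-treated cultures to give growth inhibition.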
With `C/C(=N\NC(=S)SCc1ccccc1)c1ccccn1`, the growth inhibition is -5%.
On to `CC[C@@]1(O)C(=O)OCc2c1cc1n(c2=O)Cc2cc3c(N)cccc3nc2-1`, for which the growth inhibition was 2%.
Take `CN(C)c1ccc(Sc2ccc3nc(N)nc(N)c3c2)cc1`: the growth inhibition is 28%.
As to `CC(=O)OCCOCNC(=S)N/N=C(\C)c1cnccn1`, the growth inhibition is -59%.
`COc1ccc(C2c3cc4c(cc3OC(C)(O)C2C)OCO4)c(OC)c1` (centres undefined): the growth inhibition is 4%.
As to `COc1cc(C2SCC(=O)N2c2ccc(-c3ccc(-n4c(-c5ccccc5)nc5ccccc5c4=O)cc3)cc2)cc(OC)c1OC` (centres undefined), the growth inhibition is 2%.
In the case of `COc1ccc(Br)c(C(=O)Sc2nnnn2-c2cccc(Cl)c2)c1` it was 40%; in that of `O=C(NNc1ccnc2cc(Cl)ccc12)/C(=C\c1ccccc1Cl)NC(=O)c1ccccc1`, -16%.
With `CSC(=S)Nc1cccc(C)n1`, the growth inhibition was 70% (active).
The figure for `O=C(/C=C\c1ccc(Cl)cc1Cl)c1cccs1` is -10%; for `COc1ccc(-c2cn(-c3ccc(I)cc3)c3ncnc(N)c23)cc1` it is -6%; for `CN(C)c1ccc(C(C#N)=C(C#N)C#N)cc1` it is -35%.
Regarding `COc1cc(/C=C2\CCc3ccccc3C2=O)cc(OC)c1OC`, the growth inhibition is -11%.
Regarding `CC(C)/C(Cl)=N\OC(=O)Nc1cccc(Cl)c1`, the growth inhibition is -17%.
Take `CC1(C)[C@@H]2CC[C@]1(C)[C@H](OC(=O)CSC#N)C2`: the growth inhibition is 8%.
In the case of `NNC(=O)CCc1ccc2ccc3ccccc3c2c1` it was -1%; in that of `COc1ccc(/C(C)=N/OC(=O)c2c(-c3ccccc3Cl)noc2C)cc1CN1CCOCC1`, 68%; in that of `C=CC(C)(O)CCC1C(=C)C(O)CC2C(C)(C)CCCC12C` (centres undefined), 48%.
The figure for `S=C(Nc1ccc(Cl)c(Cl)c1)SCc1ccc2c(c1)OCO2` is 78% (active); for `COc1cc(C2C3=C(COC3=O)Oc3cc4c(cc32)OCO4)ccc1O` (centres undefined) it is -10%; for `S=C(Nc1ccc(Cl)cc1)SC1CCCCC1` it is 1%.
Take `Nc1nc(-c2cccnc2)cc(-c2cc(-c3cccnc3)nc(N)n2)n1`: the growth inhibition is 24%.
Take `COC1=CC(=O)C2C(C1=O)C(c1ccc(Cl)cc1)[C@@H]2C` (some centres undefined): the growth inhibition was -12%.
Regarding `c1ccc(-c2nc3cccnc3s2)cc1`, the growth inhibition is 5%.
As to `O=[N+]([O-])c1cc(CCl)ccc1CCl`, the growth inhibition was -7%.
Regarding `COc1ccc(/C=C2\SC(=S)N(/C=C/c3nc4ccccc4[nH]c3=O)C2=O)cc1OC`, the growth inhibition was -17%.
The figure for `CCCN(CCC)CC(O)c1cc(-c2ccc(Cl)cc2)nc2c(C)c(Cl)ccc12` (centres undefined) is 9%; for `O=C(Nc1ccccc1)OCCc1ccc(Cl)c(Cl)c1` it is 0%.
Consider `CC(O)C(O)C(O)C(/C=N\Nc1ccccc1)=N/Nc1ccccc1` (centres undefined), for which the growth inhibition was -5%.
With `C#CCCCc1ccccc1`, the growth inhibition was -13%.
The figure for `CC(=O)Cc1ccc[cH-]1.[Fe+2].c1cc[cH-]c1` is -6%; for `Cc1cc(I)ccc1N` it is 51%; for `FC(F)(F)c1cc(NC(=S)N2c3ccccc3-n3cccc3C2c2cccnc2)cc(C(F)(F)F)c1` (centres undefined) it is -6%.
For the compound `CC(C)(CN1CCCCC1)C(=O)CC(SCCS(=O)(=O)O)c1ccc(Br)cc1` (centres undefined), the growth inhibition was -7%.
In the case of `C[Si](C)(C)CNC(=O)OCc1ccccc1` it was -1%.
With `CC(C(=O)N1C(=O)N(C(=O)[C@H](C)C(O)c2ccccc2)[C@H](c2ccccc2)[C@H]1c1ccccc1)[C@@H](O)c1ccccc1` (some centres undefined), the growth inhibition was -14%.
As to `Oc1cccc2c(Cl)ccnc12`, the growth inhibition is 99% (active).
Regarding `O=C1C=CC(=C(c2ccccc2)c2ccccc2)c2ccccc21`, the growth inhibition was -1%.
Regarding `S=C(S)NN1CCOCC1`, the growth inhibition is 65%.
